# In all, about 16,000 compounds went through this assay and about 70 (0.4%) were called active. What follows is part of a selection rich in actives, with near analogues and random picks from the rest. Values without a mark were called inactive. No stated cut-off is given here; in the data, active means inhibition above about 75%; inactive means the rest.
# Assay: quenches luminol chemiluminescence in Nox1 counter-screen (AID 1823)
# Details: HRP/luminol/H2O2 chemiluminescence counterscreen; at 6.7 µM; hits give high values
row,Compound,inhibition
1,COCCCN/C(SCc1c(F)cccc1Cl)=C(\C#N)C(N)=O,1.37%
2,COC(=O)c1cnc(N2CCCN(C(=O)C3COc4ccccc4O3)CC2)nc1C(F)(F)F (stereo not given),1.21%
3,O=C(Cn1nnc2ccccc21)NCCSCc1ccco1,-2.68%
4,CC(C)(C)c1ccc(NC(=O)c2ccco2)c(NC(=O)C(Cl)(Cl)Cl)c1,-4.94%
5,O=C(NCCO)NCCSc1ccc(F)cc1,-2.48%
6,CN(C)/C=C1/C(=O)NN=C1CSc1ccc(Cl)cc1,-3.51%
7,CC(C)(C)NC(=O)N/N=C/c1[nH]ncc1Br,-2.94%
8,CCCN(CCC)S(=O)(=O)c1ccc(C(=O)Oc2c(C)cccc2OC)cc1,-5.62%
9,CC(C)(C)C(=O)NNC(=O)c1ccc(Oc2ccc(C3SCCS3)cc2)o1,-19.4%
10,CSC(C)C(=O)/C=C/N(C)C (stereo not given),-4.32%
11,O=C(Nc1ccc(I)cc1Cl)C(=S)NCc1cccs1,-1.16%
12,O=C(CCN1CCN(C(c2ccccc2)c2ccccc2)CC1)c1ccccc1,-3.01%
13,Cc1cc(C2=CSC3=NCCN23)ccc1Cl,36.3%
14,CS(=O)(=O)c1ccc(C(=O)Nc2cccc(Cl)c2)cc1,2.61%
15,N#C/C(=C\C=C\c1ccccc1)c1nc2ccccc2[nH]1,2.56%
16,CSc1nsc(SC)c1C(=O)Nc1cc(C(F)(F)F)cc(C(F)(F)F)c1,1.1%
17,CC(C)CCOS(=O)(=O)c1ccc2c(c1)Cc1cc(S(=O)(=O)OCCC(C)C)ccc1-2,-0.63%
18,N#Cc1ccc(Oc2ccc(Cl)cc2)c([N+](=O)[O-])c1,-1.59%
19,Cc1nn(C)c(C)c1Sc1nccc(-c2cccnc2)n1,-8.26%
20,CSc1n[nH]c(=O)n1-c1cccc(C(F)(F)F)c1,1.69%
21,O=C(c1ccc(Oc2ccc(Cl)cc2)c([N+](=O)[O-])c1)N1CCCC1,2.31%
22,O=[N+]([O-])c1ccc(-c2ccc(I)cc2)cc1,-6.68%
23,N#CCCSc1sc(=S)sc1SCCC#N,3.43%
24,CC(C)S(=O)(=O)/C(C#N)=C/NN1CCOCC1,41%

row,Compound,inhibition
1,O=C(CN1CCOCC1)NNC(=O)c1cccs1,3.1%
2,O=C1C(Cl)=C(Oc2cc(Cl)c(Cl)cc2Cl)C(=O)c2ccccc21,0.81%
3,O=c1[nH]/c(=C/c2ccc(OC(F)(F)F)cc2)c(=O)[nH]/c1=C/c1ccc(OC(F)(F)F)cc1,0.16%
4,O=C(O)CSC(SCC(=O)O)c1ccc2c(c1)OCO2,0.02%
5,CCc1cnc(NS(=O)(=O)c2cc(Cl)sc2Cl)nc1-c1c(F)cccc1F,-0.98%
6,CSc1nc(-n2nc(C)cc2C)nc(-c2ccco2)c1C#N,1.13%
7,CC1=NCCNC(C)=C1N1CCOCC1,-0.98%
8,CC(C)[C@H]1COC(c2cccc(C3=N[C@@H](C(C)C)CO3)n2)=N1,-2.9%
9,CN(C)c1cc(-c2cc(Cl)sc2Cl)oc(=O)c1Cl,-5.79%
10,CC(C)N(C(=O)c1ccc(-c2ccccc2F)cc1)C(C)C,-5.07%
11,CCOC(=O)C1=C(C)NC(C)=C(C(=O)OCC)C1c1ccccn1,0.07%
12,CCOC(=O)C(NC(=O)c1ccco1)(Nc1cc(C)ccn1)C(F)(F)F (stereo not given),-2.71%
13,CSc1sc(NC(=O)N2CCOCC2)c(-c2ccc(Cl)cc2)c1C#N,3.63%
14,CC(C)n1c(SCC(=O)c2cccc([N+](=O)[O-])c2)nc2cc(C(F)(F)F)ccc21,2.2%
15,Cc1noc(C)c1S(=O)(=O)N1CCN(C2c3ccccc3-c3ccccc32)CC1,0.21%
16,CCCCCCCN=C(C)c1ccccc1O,-3.37%
17,CC(=O)c1cc([N+](=O)[O-])c(NC2CCCCC2)s1,3.91%
18,CCCS(=O)(=O)c1csc(C(=O)OC)c1N/N=C/c1cccs1,1.56%
19,NS(=O)(=O)c1ccc(Oc2c(Cl)cccc2[N+](=O)[O-])cc1,-4.5%
20,CSc1nnc(SC)n1CCNC(=O)Nc1cccc(Cl)c1,3.79%
21,CCCCCCCCCCCCCC#CC(O)C(N)CO (stereo not given),2.24%
22,CC(=O)N1c2ccccc2C=Cc2ccccc21,2.77%
23,CCSC(=O)NCc1ccccc1,-0.89%
24,CC(=O)NC12CC3(C)CC(C)(CC(C)(C3)C1)C2,2.16%

row,Compound,inhibition
1,Cn1cccc1-c1n[nH]c(=S)n1-c1ccc(Cl)cc1Cl,2.46%
2,CCCCc1c(O)cc(-c2ccccc2)n(Cc2ccccc2)c1=O,7.84%
3,O=C(CCSc1nc2ccccc2o1)N1CCc2cc([N+](=O)[O-])ccc21,-3.32%
4,CC1(C)CCc2cc(-c3ccnc(SCC(=O)c4ccccc4)n3)ccc2O1,-4.62%
5,O=C(Nc1ccc(Cl)cc1)c1csc(COc2ccc3nonc3c2)n1,3.82%
6,Cc1oc(-c2ccc(Cl)cc2)cc1C(=O)N1CCOCC1,-4.96%
7,O=C(c1cc(-c2cccs2)on1)N1CCCCC1,3.17%
8,OCCNC(=S)Nc1ccccc1-c1ccccc1,0.57%
9,Cn1nnnc1SCC(=O)Nc1ccc(OC(F)(F)F)cc1,-2.01%
10,Cc1c(C)c(C)c(CSC(=N)CC#N)c(C)c1C,-1.01%
11,CC1CN(c2ccc(NC(=S)NCc3cccs3)cc2)CC(C)O1 (stereo not given),-35.2%
12,CC(C)CC(F)Cc1cnc(=O)[nH]c1 (stereo not given),-1.51%
13,CCOC(=O)c1c(NC(=S)NC)sc2c1CCCC2,97.7% (active)
14,Cc1noc(C)c1C(=O)N1CCOCC1,-1.15%
15,O=C(Nc1ccc(C(F)(F)F)cn1)c1ccc(Oc2cc(Cl)cc(Cl)c2)o1,0.64%
16,COC(=O)c1c(C(=O)OC)c2n(c1C)CCS2,-2.55%
17,Cn1cc(Br)c(-c2cccc(NC(=O)c3ccccc3Cl)c2)n1,-4.85%
18,CC(=O)Nc1ccc(S(=O)(=O)NNc2c(Cl)cncc2Cl)cc1Cl,10.2%
19,CCOC(=O)c1c(C)nn(-c2ncccc2NC(=O)Nc2cccc(Cl)c2Cl)c1C,-3.12%
20,CSc1sc(C(=O)NC2CC2)c(-c2ccc(Cl)cc2)c1C#N,2.76%
21,CCOC(=O)C(O)(NC(=O)Nc1ccccc1)C(F)(F)F (stereo not given),-5.95%
22,O=C(Nc1ccc2c(c1)OCCO2)c1cnccn1,1.1%
